The structures appear in SMILES notation. Hit rate of the full screen: of about 320,000 compounds, about 2,100 (0.66%) were called active. About 53% were inconclusive and are not listed. This is one part of a sample in which actives are shown more often than they occur. The call rests on the fitted dose curve; in most records, active means well fitted inhibition curve with a large enough effect in the signal ratio, with a control signal flat (not every such curve was filed as active); inconclusive means small, poorly fitted or top-dose-only effect, or effect the other way, or a change in a side signal; inactive means flat fitted curve, though single readings scatter; the % refers to the signal ratio.
Potency means the concentration at half of the fitted maximal effect.

The assay in a line: qHTS Assay for Lipid Storage Modulators in Drosophila S3 Cells.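 On cell number change: cells counted by Cell Tracker Red CMTPX staining in the red channel.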 On lipid storage change, negative = inhibition: on the % scale 0 is the no-effect control and ±100 the full control effect. The settings on record: BODIPY lipid droplet fluorescence, 18-24 h, cells fed with added oleic acid; cell number change: measured here: cell count max response; series mostly up to 46.1 µM; lipid storage change, negative = inhibition: at the top concentration. A digest of the protocol:
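Drosophila S3 cells got compounds at several concentrations plus oleic acid (400 uM solution). Laser-scanning cytometry with 488 nm excitation read lipid droplets at 500-530 nm and cells at 575-640 nm. Percent activity was relative to 20 uM Triacsin C.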
(In qHTS, concentration-response curves come from the screen itself.)
On to `CCCCNc1c(-c2ccc(-c3cccc(Cl)c3)cc2)nc2ccccn12`, for which the Potency was 23.1 µM (active) and the cell number change was 5.08%.
As to `O=C(CN(C(=O)CCC(=O)Nc1ccccn1)c1ccc2c(c1)OCCO2)NCCc1ccccc1`, the “lipid storage change, negative = inhibition” value is 9.9% (inactive) and the cell number change is -14.1%.
Consider `CCC(C)NCCCOc1cc(Cl)ccc1Cl` (centres undefined), for which the “lipid storage change, negative = inhibition” value was 0.912% (inactive) and the cell number change turned out to be 12.7%.
The like results for `CC(=O)c1cccc(NC(=O)/C=C/c2ccc([N+](=O)[O-])s2)c1` were, in that order, -0.322% (inactive) and -6.6%.
Consider `CN1CCN(c2ccc(CNS(=O)(=O)Cc3ccc(Cl)cc3)cc2)CC1`, for which the “lipid storage change, negative = inhibition” value was -7.74% (inactive) and the cell number change is -12.5%.
Take `Cc1ccccc1C(=O)NC1CCN(CC(=O)Nc2ccccc2)CC1`: the “lipid storage change, negative = inhibition” value is -9.76% (inactive) and the cell number change was determined as -25.1%.
On to `O=C1OCCC1Sc1nnc(-c2ccc(Br)cc2)o1` (centres undefined), for which the “lipid storage change, negative = inhibition” value is 5.68% (inactive) and the cell number change amounted to 7.55%.
The like results for `Cc1cccc(NC(=O)CSc2nc3[nH]ncc3c(=O)[nH]2)c1C` were, in that order, 18% (inactive) and 6.95%.
For `Cn1c2ccccc2c(=O)c2c(=O)n(-c3ccccc3)c(-c3ccc(C(C)(C)C)cc3)nc21`, in that order: -2.59% (inactive) and 8.74%.
For `Cc1nc(CN2CCCC2=NC#N)n(-c2ccccc2)n1`, in that order: -0.104% (inactive) and 7.55%.
`CN(C)CCCN(C(=O)COc1ccccc1)c1nc2ccc(F)cc2s1`: the result was inactive and the cell number change is -15.9%.
On to `CCOc1ccc(N=NC2C(=O)N(C(N)=S)N=C2C)cc1` (centres undefined), for which the Potency is 2.31 µM (active) and the cell number change was -27.4%.
Consider `Cc1cc(/C=C2/C(=O)N(C)C(=S)N2C)ccc1N1CCCC1`, for which the Potency was 4.47 µM (active) and the cell number change was -25.4%.
Regarding `CCn1c(COc2ccccc2C(N)=O)nc2ccccc21`, the “lipid storage change, negative = inhibition” value was -2.01% (inactive) and the cell number change worked out at -13.5%.
The like results for `Cc1cc(NC(=O)c2cc([N+](=O)[O-])cc([N+](=O)[O-])c2)no1` were, in that order, -20.4% (inactive) and 2.37%.
With `Cc1ccn2cc(-c3cccc(S(=O)(=O)N4CC(C)OC(C)C4)c3)nc2c1` (centres undefined), the “lipid storage change, negative = inhibition” value is -2.61% (inactive) and the cell number change was 5.5%.
For `O=C(N/N=C/c1ccsc1)c1ccc2c(c1)OCO2`, in that order: 20% (inactive) and 17%.
For `CCOc1cc(N2CCOCC2)c(OCC)cc1NC(=O)CSc1n[nH]c(N)n1`, in that order: 10.3% (inactive) and 21.7%.
Take `Cc1csc(NC(=O)c2ccc3ccccc3n2)n1`: the “lipid storage change, negative = inhibition” value was 5.76% (inactive) and the cell number change amounted to 7.3%.
The like results for `COC(=O)c1cc(NC(=O)CN2CCN(C(C)=O)CC2)cc(C(=O)OC)c1` were, in that order, -5.4% (inactive) and 15.4%.
For `CC1(C)Cc2c(cnn2-c2ccc(F)cc2)C(NC(=O)c2ccoc2)C1` (centres undefined), the compound was called inactive and the cell number change is 6.57%.
In the case of `CC(=O)Nc1ccc(C(=O)OC2CCOC2=O)cc1` (centres undefined), the “lipid storage change, negative = inhibition” value was -5.88% (inactive) and the cell number change was 3.14%.
In the case of `COc1ccc2ccccc2c1/C=N/NC(=O)c1ccc([N+](=O)[O-])cc1`, the “lipid storage change, negative = inhibition” value was -10.6% (inactive) and the cell number change amounted to -15.8%.
As to `CCC1(C(=O)OC)NC(c2ccco2)C2C(=O)N(c3ccccc3)C(=O)C21` (centres undefined), the “lipid storage change, negative = inhibition” value is 3.55% (inactive) and the cell number change is 5.03%.
For `CCOc1ccc(CCNC(=O)c2ccccc2OCc2c(C)noc2C)cc1OCC`, the “lipid storage change, negative = inhibition” value was 5.43% (inactive) and the cell number change was 4.08%.
For `Cc1ccc(C(=O)OCC(=O)Nc2ccc3c(c2)OCO3)cc1S(=O)(=O)N1CCOCC1`, in that order: 12.5% (inactive) and -2.32%.
For `S=c1nc(C2CC2)n(-c2ccccc2)[nH]1`, in that order: -13.7% (inactive) and 6.79%.
For `CN(C)c1ccc(/C=C2\SC(=O)N(CC(O)Cn3c4ccccc4c4ccccc43)C2=O)cc1` (centres undefined), in that order: 1.45% (inactive) and 1.42%.
Regarding `O=C(O)c1cc(=O)c2cc(Cl)ccc2o1`, the Potency is 23.1 µM (active) and the cell number change is -8.2%.
As to `Cc1ccc(NC(=O)CN2CCN(Cc3ccccc3)CC2)cc1`, the “lipid storage change, negative = inhibition” value is 5.7% (inactive).
Regarding `COCCn1c(=O)[nH]c2cc(C(=O)N3CCN(c4ccccc4F)CC3)ccc2c1=O`, the Potency is 11.6 µM (active) and the cell number change is -14.1%.
Take `O=C(Nc1ccc(Cl)cc1)C1CCCC1`: the “lipid storage change, negative = inhibition” value was -22.6% (inactive) and the cell number change was -15.4%.
For the compound `COc1cc(-c2nc(C(=O)NC3CCCCC3)cc3c2[nH]c2ccccc23)cc(OC)c1OC`, the Potency was 13 µM (active) and the cell number change turned out to be 13.2%.
Take `CCS(=O)(=O)N1Cc2ccccc2CC1C(=O)NC(C)C12CC3CC(CC(C3)C1)C2` (centres undefined): the Potency was 23.1 µM (active) and the cell number change was -29.2%.
On to `CC(C)N(Cc1nnc(-c2ccc(Cl)cc2)o1)C(=O)c1cc2ccccc2o1`, for which the “lipid storage change, negative = inhibition” value is 11.5% (inactive) and the cell number change is -8.15%.
For `Nc1nc(N2CCN(C(=O)c3ccco3)CC2)nc2ccccc12`, in that order: 3.78% (inactive) and 7.42%.
For the compound `Cc1ccc(S(=O)(=O)N2CCOC2CNC(=O)C(=O)NCCCN2CCOCC2)cc1` (centres undefined), the cell number change was determined as -5.14% and the outcome was “inactive [at 0.369 µM]”.
For `COc1ccccc1CN1CC(C(=O)NC2CCOCC2)CCC1=O` (centres undefined), in that order: 0.697% and “inactive”.
As to `CCOc1ccc(S(=O)(=O)N2CCC(C(=O)NCc3ccncc3)CC2)cc1Cl`, the compound was classed as inactive and the cell number change was -18.4%.
`N=c1n(CCN2CCCC2)c2ccccc2n1CC(O)c1ccco1` (centres undefined): the Potency is 23.1 µM (active) and the cell number change was 7.5%.
`COC(=O)c1c(NC(=O)CN2C(=O)NC3(CCC(C)CC3)C2=O)sc2c1CCC2` (centres undefined): the “lipid storage change, negative = inhibition” value is 20.5% (inactive) and the cell number change worked out at -11.8%.
For the compound `Fc1ccc(NC(=S)N2CCCc3ccccc32)cc1`, the “lipid storage change, negative = inhibition” value is 7.56% (inactive) and the cell number change was -5.16%.
With `CCOC(=O)C1=C(COC(=O)/C=C/c2cc(OC)c(OC)c(OC)c2)NC(=O)NC1C` (centres undefined), the Potency is 18.4 µM (active) and the cell number change is 4.86%.
As to `Cc1ccc(S(=O)(=O)Oc2ccc(/C=C3/C(=N)N4C(=NC3=O)SN=C4S(C)(=O)=O)cc2)cc1`, the call was inactive and the cell number change turned out to be -5.51%.
On to `Cc1ccc(C)c(OCc2nnc(SCC(=O)NCc3ccc4c(c3)OCO4)o2)c1`, for which the “lipid storage change, negative = inhibition” value was 5.42% (inactive) and the cell number change was 17.4%.

The values above are taken from PubChem BioAssay AID2685 (National Center for Advancing Translational Sciences (NCATS), 2010).
